The experiment addresses Proto-oncogene tyrosine-protein kinase Src (Homo sapiens) (UniProt P12931). In words: SRC kinase inhibition relative to ABL, profiling panel, biochemical, recombinant kinase panel (AID 1224917). The following applies: 33P substrate incorporation, hits give high values.

Active and inactive are the calls of the source. No rule for the calls is given here. Some results are limits rather than exact numbers.

Our source for the selectivity fold (ABL/SRC IC50) values is PubChem BioAssay AID1224917.

Sequence of Proto-oncogene tyrosine-protein kinase Src (Homo sapiens) (P12931 whole entry, looked up): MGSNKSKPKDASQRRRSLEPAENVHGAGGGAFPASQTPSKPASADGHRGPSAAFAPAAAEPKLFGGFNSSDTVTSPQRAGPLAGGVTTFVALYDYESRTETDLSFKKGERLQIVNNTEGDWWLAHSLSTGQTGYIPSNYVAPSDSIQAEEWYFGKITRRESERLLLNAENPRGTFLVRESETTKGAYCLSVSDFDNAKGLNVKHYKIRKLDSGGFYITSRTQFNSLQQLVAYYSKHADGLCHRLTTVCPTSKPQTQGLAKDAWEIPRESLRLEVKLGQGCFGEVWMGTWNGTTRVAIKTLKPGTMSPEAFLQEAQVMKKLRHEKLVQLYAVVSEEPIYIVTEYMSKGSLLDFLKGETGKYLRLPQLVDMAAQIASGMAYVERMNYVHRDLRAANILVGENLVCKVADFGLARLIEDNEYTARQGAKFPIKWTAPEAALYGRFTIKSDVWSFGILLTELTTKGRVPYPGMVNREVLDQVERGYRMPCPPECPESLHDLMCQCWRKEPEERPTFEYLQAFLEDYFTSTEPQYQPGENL

Regarding `COc1cc(-c2nn(CCN3CCC(N(C)C)CC3)c3ncnc(N)c23)ccc1NC(=O)OC(C)(C)C`, the selectivity fold (ABL/SRC IC50) was > 950 (active).
